An excerpt weighted towards active compounds, which were near 4.1% of everything screened.
ssDAF-12 act – activates DAF-12 receptor from parasite S. stercoralis | HEK293 ssDAF-12/GRIP1 lit1-tk-luc reporter, luminescence; % of 3 µM dafachronic acid response | activation, % at 6.8 µM | 370,000 tested, 1% active | AID 652126;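 active = activation above the mean over all tested compounds plus 3 SD, cut at about 0.9% in these data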
DAX1 inh-1 – inhibits human nuclear receptor DAX1; P51843; AID 504766; inhibition, % at 6.75 µM; 340,000 tested, 0.99% active; HEK293 Gal4-DAX1 luciferase reporter, luminescence;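 active = inhibition above the mean over all tested compounds plus 3 SD, cut at about 4.2% in these data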;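 note: inhibition shows as a rise in luminescence from relieved DAX1 repression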
Target sequence (P51843 207-470 limits assumed): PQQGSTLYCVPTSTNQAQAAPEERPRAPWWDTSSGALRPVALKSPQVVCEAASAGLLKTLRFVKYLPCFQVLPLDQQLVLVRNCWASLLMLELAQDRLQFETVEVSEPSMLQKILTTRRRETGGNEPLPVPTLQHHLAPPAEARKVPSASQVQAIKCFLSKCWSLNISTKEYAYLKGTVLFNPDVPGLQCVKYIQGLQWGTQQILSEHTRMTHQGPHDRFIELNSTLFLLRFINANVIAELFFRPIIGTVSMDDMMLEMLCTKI
hcDAF12 agonist – H. contortus DAF-12 activation, primary screen | HEK293 hcDAF-12 lit1-tk-luc reporter, luminescence; 0% DMSO, 100% Δ7-dafachronic acid | activation, % at 6.8 µM | 370,000 tested, 1.4% active;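 active = activation above the mean of all tested compounds plus 3 SD, cut at about 5.5% in these data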
hgDAF-12 ag – agonists of H. glycines DAF-12 nuclear receptor; HEK293 GAL4-hgDAF12 UAS-luciferase reporter, agonist luminescence; normalized to butyrate control; AID 687014; 370,000 tested, 1.8% active; activation, % at 6.8 µM;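 active = activation above a cutoff set at the mean of all screened compounds plus 3 SD, cut at about 10% in these data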
DAX1 inh-2 – DAX1 (NR0B1) inhibition, primary screen; HEK293T StAR-luciferase reporter, SF-1/DAX-1 repression relief; inhibition, % at 6.8 µM; 370,000 tested, 1.1% active; AID 652010;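 active = inhibition above the mean over all tested compounds plus 3 SD, cut at about 3.6% in these data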;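 note: higher inhibition means more luminescence from relief of DAX-1 repression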
DAX1 inh confirm – NR0B1 (human) inhibition, confirmation | shares compounds with DAX1 inh-2 | 2,400 tested, 87% active | HEK293T StAR-promoter luciferase reporter, SF-1/DAX-1 repression | inhibition, % at 6.8 µM;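 active = inhibition above the average of every tested compound plus 3 SD, cut at about 3.8% in these data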;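 note: active compounds raise luminescence by relieving repression of the StAR reporter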
SF1 mutant ctr – counter-screen for DAX1 inhibitors: nonselective inhibitors with SF-1 AF2 mutant; shares compounds with DAX1 inh-2; HEK293 StAR-luciferase, luminescence; inhibition, % at 6.8 µM; 2,400 tested, 78% active;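 active = inhibition above the mean of all tested compounds plus 3 SD, cut at about 3% in these data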
LXR ag – activates human LXR-beta, counter-screen for hcDAF-12 agonists. shares compounds with hcDAF12 agonist. HEK293 Gal4-LXR tk-luc reporter, luminescence, 24 h; normalized: DMSO 0%, positive control 100%. activation, % at 6.8 µM. 3,400 tested, under 10 active. AID 743027;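 active = mean percent activation of the reporter above a cutoff set as the average over tested compounds plus their standard deviation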
Target sequence (P55055 whole entry, looked up, the tested form may be a part): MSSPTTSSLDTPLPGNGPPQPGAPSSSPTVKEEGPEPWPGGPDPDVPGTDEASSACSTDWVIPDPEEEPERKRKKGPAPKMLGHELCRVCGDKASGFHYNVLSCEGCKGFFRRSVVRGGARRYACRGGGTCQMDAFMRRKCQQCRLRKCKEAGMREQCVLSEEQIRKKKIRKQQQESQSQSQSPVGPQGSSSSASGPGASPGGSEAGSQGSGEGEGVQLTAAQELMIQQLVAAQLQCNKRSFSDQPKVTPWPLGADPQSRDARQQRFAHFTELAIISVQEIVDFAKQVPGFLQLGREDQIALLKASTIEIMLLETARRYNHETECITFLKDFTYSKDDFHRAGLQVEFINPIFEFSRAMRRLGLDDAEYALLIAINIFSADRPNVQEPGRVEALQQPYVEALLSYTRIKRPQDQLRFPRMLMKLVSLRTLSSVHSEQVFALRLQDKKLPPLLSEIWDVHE
hcDAF12 conf – confirmation of H. contortus DAF-12 agonists. shares compounds with hcDAF12 agonist. activation, % at 6.8 µM. AID 743032. 3,400 tested, 61% active. HEK293 hcDAF-12 lit1-tk-luc reporter, luminescence; % of Δ7-dafachronic acid response;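 active = mean activation across triplicate tests above the threshold derived from the earlier primary screen, cut at about 5.5% in these data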
Large screens that a line does not name were inactive (follow-up assays come after a bar, where shown).

Cc1[nH]cnc1/C=N\NC(=O)c1cccc(S(=O)(=O)N(C)C)c1	none (no result: DAX1 inh-1)
CCN(CC)C(=O)CC[C@H]1CC[C@]2(CCCN(C(=O)C3CCCC3)C2)O1	none (no result: DAX1 inh-1)
O=C1Nc2ccccc2/C1=C\C(=O)c1ccccc1	none
O=C(O)c1cccc(N/N=C/c2cccs2)c1	ssDAF-12 act 1.5, hcDAF12 agonist 13, hgDAF-12 ag 17, DAX1 inh-2 7.2 | DAX1 inh confirm 14 | SF1 mutant ctr 6.3 | LXR ag inactive | hcDAF12 conf 17
Clc1ccc(C=Cc2ccccn2)c(Cl)c1	ssDAF-12 act 1.2, hcDAF12 agonist 8.2, hgDAF-12 ag 13, DAX1 inh-2 7.9 | DAX1 inh confirm 12 | SF1 mutant ctr 6.8 | LXR ag inactive | hcDAF12 conf 15
C[C@H]1COc2cccc(N3CCSCC3)c2S(=O)(=O)N1C	none (no result: DAX1 inh-1)
C(=Cc1c[nH]c2ccccc12)c1nccc2ccccc12	ssDAF-12 act 4.1, hcDAF12 agonist 24, hgDAF-12 ag 23, DAX1 inh-2 15 | DAX1 inh confirm 14 | SF1 mutant ctr 7.1 | LXR ag inactive | hcDAF12 conf 18
CC(CN1CCCCC1)C(=O)NN (centres undefined)	none
COc1ccc(-n2nc3cc(C)c(N)c(Br)c3n2)cc1	ssDAF-12 act 3.2, hcDAF12 agonist 20, hgDAF-12 ag 14, DAX1 inh-2 5.2 | DAX1 inh confirm 10 | SF1 mutant ctr 4.8 | LXR ag inactive | hcDAF12 conf 17
CCC(NC(=O)c1ccc2c(ccn2Cc2cccc(-c3ccccc3C(=O)O)c2)c1)c1ccccc1 (centres undefined)	none (no result: DAX1 inh-1)
N#CCn1cnc2c(oc3ccccc32)c1=O	none (no result: ssDAF-12 act, hcDAF12 agonist, hgDAF-12 ag, DAX1 inh-2)
COc1ccc(CNC(=O)[C@@H](Cc2ccccc2)NC(=O)[C@H]2O[C@@H](n3ccc(=O)[nH]c3=O)[C@H](O)[C@@H]2O)cc1	none (no result: DAX1 inh-1)
O=C(NCCOc1ccccc1)c1ccccc1NC(=O)C1CCCO1 (centres undefined)	hcDAF12 agonist 9.0, hgDAF-12 ag 11, DAX1 inh-2 5.6 | DAX1 inh confirm 8.3 | SF1 mutant ctr 7.3 | LXR ag inactive | hcDAF12 conf 10
Fc1ccccc1/C=C/c1ccc2ccccc2n1	ssDAF-12 act 2.2, hcDAF12 agonist 20, hgDAF-12 ag 15, DAX1 inh-2 5.8 | DAX1 inh confirm 14 | SF1 mutant ctr 3.5 | LXR ag inactive | hcDAF12 conf 13
COc1ccc(-c2cc(=O)c3ccccc3s2)cc1	ssDAF-12 act 0.9, hcDAF12 agonist 16, hgDAF-12 ag 22, DAX1 inh-2 6.9 | DAX1 inh confirm 17 | SF1 mutant ctr 11 | LXR ag inactive | hcDAF12 conf 10
Nc1nn(-c2cccc(F)n2)cc1-c1ccc(Cl)cc1	ssDAF-12 act 1.4, hcDAF12 agonist 11, hgDAF-12 ag 18, DAX1 inh-2 5.9 | DAX1 inh confirm 13 | SF1 mutant ctr 5.3 | LXR ag inactive | hcDAF12 conf 9.8
Cc1cc2nc(-c3cccc(Cl)c3)c(CC3CCCCC3)n2c(C)c1Br	none (no result: DAX1 inh-1)
c1ccc(-c2cn3c(n2)-c2ccccc2C3)cc1	ssDAF-12 act 3.8, hcDAF12 agonist 21, hgDAF-12 ag 15, DAX1 inh-2 5.7 | DAX1 inh confirm 11 | SF1 mutant ctr 5.8 | LXR ag inactive | hcDAF12 conf 22
COc1ccc(-c2cn3ccc4ccccc4c3n2)cc1	ssDAF-12 act 5.2, hcDAF12 agonist 23, hgDAF-12 ag 18, DAX1 inh-2 7.1 | DAX1 inh confirm 19 | SF1 mutant ctr 9.6 | LXR ag inactive | hcDAF12 conf 23
COC(=O)C1CN(Cc2cn(Cc3ccccc3)nn2)CCS(=O)(=O)N1Cc1ccc(F)cc1 (centres undefined)	none (no result: DAX1 inh-1)
O=C(COc1ccc(Cl)cc1Cl)Nc1ccc(Cl)cn1	hcDAF12 agonist 8.8, hgDAF-12 ag 11, DAX1 inh-2 6.2 | DAX1 inh confirm 8.3 | SF1 mutant ctr 3.5 | LXR ag inactive | hcDAF12 conf 8.1
Cc1ccc(CSc2nc3ccncc3[nH]2)cc1	ssDAF-12 act 1.4, hcDAF12 agonist 11, hgDAF-12 ag 18, DAX1 inh-2 13 | DAX1 inh confirm 16 | SF1 mutant ctr 9.6 | LXR ag inactive | hcDAF12 conf 10
COC(=O)[C@]12C[C@H](CC(=O)NCc3ccc(C)o3)C(=O)N(Cc3ccc(Cl)cc3Cl)C1=C[C@H](COCc1ccccc1)O[C@@H]2C	none (no result: DAX1 inh-1)
Cc1cc(=O)[nH]c(SCC(=O)Nc2ccc(Cl)cc2)n1	none (no result: DAX1 inh-1)
COc1ccc(Cc2nc3ccc(C(=O)NCCSC)cc3o2)cc1	none
Cc1ccc2nc(-c3ccc(NC(=S)NC(=O)CC(C)C)cc3)sc2c1	none
CCOc1ccc(NC(=O)C(CC(=O)O)Cc2ccccc2)cc1 (centres undefined)	none
Nc1c(C(=O)Nc2ccc(Cl)cc2)sc2nc(N3CCOCC3)c3c(c12)CCCC3	none
Nc1ccc2nc(CCc3ccccc3)[nH]c2c1	none
COCc1cc(N2CCN(C(=O)OC(C)(C)C)C[C@@H]2C)ccc1Br	none (no result: DAX1 inh-1)
CN1CCN(c2ccc3c(c2)Oc2ccccc2CN(Cc2cn(Cc4ccc(C(F)(F)F)cc4)nn2)S3(=O)=O)CC1	none (no result: DAX1 inh-1)
O=C(NC1=NCCS1)c1cc2ccccc2o1	hcDAF12 agonist 7.0, hgDAF-12 ag 11, DAX1 inh-2 5.3 | DAX1 inh confirm 11 | SF1 mutant ctr 7.2 | LXR ag inactive | hcDAF12 conf 6.2
NC(=O)c1ccccc1OCC(=O)Nc1ccc(Cl)c(Cl)c1	ssDAF-12 act 2.2, DAX1 inh-1 5.8, hcDAF12 agonist 11, hgDAF-12 ag 18, DAX1 inh-2 6.9 | DAX1 inh confirm 21 | SF1 mutant ctr 8.9 | LXR ag inactive | hcDAF12 conf 11
CCOP(=O)(OCC)C(NC(=O)Nc1ccc(C)cc1)C(N)=O (centres undefined)	none (no result: DAX1 inh-1)
CCOc1ccc(OCc2cccc(C(=O)O)c2)cc1	ssDAF-12 act 1.0, hcDAF12 agonist 8.8, hgDAF-12 ag 11, DAX1 inh-2 6.6 | DAX1 inh confirm 15 | SF1 mutant ctr 7.9 | LXR ag inactive | hcDAF12 conf 15
O=C(CSc1nnc(-c2ccccc2)n1Cc1ccccc1)N1CCOCC1	none
O=c1cc(-c2ccccc2)oc2ccc3ccccc3c12	hcDAF12 agonist 8.7, DAX1 inh-2 4.6 | DAX1 inh confirm inactive | SF1 mutant ctr inactive | LXR ag inactive | hcDAF12 conf 9.8

Assay outcomes from PubChem BioAssay.
